HCV inh = qHTS Assay for Inhibitors of Hepatitis C Virus (HCV); Potency, µM (series often up to 41.8 µM), usual class: inhibitors; Huh7.5.1 HCVcc-Cre infection, luciferase reporter, 44 h; actives 3.4% (n = 340,000); AID 651820, 2012
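Luciferase read-out (15 sec integration) after a 15 min room-temperature substrate step quantifies HCVcc-Cre infection. Cells, 1,000 per well, had compound added 4 h post-plating, then virus at ~0.5 moi, and were cultured 44 h.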
Vaccinia Venus = qHTS for Stage-Specific Inhibitors of Vaccinia Orthopoxvirus: Venus Reporter Primary qHTS; Potency, µM (top dose mostly 36.5 µM), most hits filed as inhibitors; AID 720580, 2013; Vaccinia virus Venus reporter expression, fluorescence; actives 0.46% (n = 330,000); calls by dose curve; tested in A549 cells; also: nearly all actives have a fitted effect of over 30% in size
HCMV antiviral = qHTS Assay for inhibitors of the human cytomegalovirus (HCMV) | HFF cells, HCMV-luciferase reporter, 72 h; stronger effect = lower value | activity change, negative = inhibition, % at 57.5 µM | actives 4.5% (n = 410,000); in the data active = activity change below about -60%; inconclusive = no clear call, values can overlap the other calls; inactive = above about -39%
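Screen run at 2 compound doses on HFFs infected with reporter HCMV, MOI 1 PFU/cell. Luciferase activity from cell lysates at 72 h post infection gave inhibition relative to buffer-only and Salinomycin wells.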
FMDV antiviral = High Throughput Screening for Foot and Mouth Disease Virus Antivirals. Potency, µM (highest dose often 57.9 µM), most hits filed as inhibitors. actives 1.2% (n = 410,000). FMDV antiviral cell-based qHTS. AID 1159524, 2015; calls by dose curve; tested in HEK293T cells; also: read-out not given here; nearly all actives have a fitted effect of over 45% in size
Vaccinia mCherry = qHTS for Stage-Specific Inhibitors of Vaccinia Orthopoxvirus: mCherry Reporter Primary qHTS | Vaccinia virus mCherry reporter infection, fluorescence | Potency, µM (doses to about 36.5 µM), most hits filed as inhibitors | actives 0.63% (n = 310,000) | AID 720579, 2013; calls by dose curve; tested in A549 cells; also: nearly all actives have a fitted effect of over 35% in size
FBPA Giardia inh = qHTS Assay for Inhibitors of Fructose-1,6-bisphosphate Aldolase from Giardia Lamblia | purified Giardia FBPA | Potency, µM (titrated, usually from 59.6 µM), usual class: inhibitors | actives 0.71% (n = 290,000); also: nearly all actives have a fitted effect of over 55% in size
Target sequence (A8B2U2 whole entry, looked up): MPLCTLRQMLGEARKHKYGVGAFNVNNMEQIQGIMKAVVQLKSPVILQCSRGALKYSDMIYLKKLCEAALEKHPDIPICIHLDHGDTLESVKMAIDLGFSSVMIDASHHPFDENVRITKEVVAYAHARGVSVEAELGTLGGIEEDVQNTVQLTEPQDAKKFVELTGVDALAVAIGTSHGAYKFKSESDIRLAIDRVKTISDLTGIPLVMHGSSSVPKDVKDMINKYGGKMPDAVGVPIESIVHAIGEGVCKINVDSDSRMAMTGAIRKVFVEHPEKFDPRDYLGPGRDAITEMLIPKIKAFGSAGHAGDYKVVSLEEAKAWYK
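Giardia FBPA (40 nM reagent) was preincubated 10 min at RT with compound (up to 57.5 uM final), then substrate plus GAPDH/TPI/NAD/arsenate coupling system with diaphorase/resazurin was added; resorufin fluorescence (525/598 nm) was read after 20 min.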
A number is an active result; - = inactive; ? = inconclusive; . = no result shown; [ ] = remark or other dose. Sampled rows, rich in hits. Any-hit rate of the full collection: about 7.5%. Unless noted, calls follow the shape of the dose curve; as a rule, active = well fitted curve in the direction sought with a large enough effect; inconclusive = small, poorly fitted or top-dose-only effect, or another doubt; inactive = no such curve, though single readings can be large; an effect the other way counts as inactive or inconclusive.

SMILES | HCV inh | Vaccinia Venus | HCMV antiviral | FMDV antiviral | Vaccinia mCherry | FBPA Giardia inh
CCCCc1ccc(S(=O)(=O)NCCc2ccncc2)cc1 | 11µM | ? | -63 | - | . | -
NNC(=O)c1cc(O)c(O)c(O)c1 | - | - | - | - | - | ?
Cc1cc(C(=O)NCC2CCC3(CCN(Cc4cccc(F)c4F)CC3)O2)n(C)n1 (stereo not given) | . | - | . | - | - | .
COc1ccc(C(=O)/C=C/Nc2ccc(S(=O)(=O)Nc3cccc(C(C)=O)c3)cc2)cc1 | 11µM | - | -72 | - | - | -
COc1ccc(-c2ccc(=O)n(Cc3cccc([N+](=O)[O-])c3)n2)cc1 | 11µM | . | - | ? | . | -
CCOc1c(Cl)cc(CNCCc2c[nH]c3ccccc23)cc1OC | 22.4µM | . | - | - | . | -
COc1cc(=O)n2c(c1C(=O)N(C)Cc1nccs1)CCN(Cc1c(F)ccc(F)c1F)CC2 | . | - | . | - | - | .
CCOc1cc(CNCCc2c[nH]c3ccccc23)cc(Cl)c1OCC | ? | 11.2µM | -62.8 | - | ? | -
O=C(c1ccc2ccccc2c1)N1CCn2c(nnc2C(=O)N2CCOCC2)C1 | . | . | - | . | . | .
Cc1cccc(OCC(=O)Nc2cc(C)c(O)c(-c3nc4ccccc4o3)c2)c1 | . | - | . | . | ? | .
CCOc1ccc(CN2CCN(C(=O)c3cccc4ccccc34)CC2)cc1 | 7.1µM | . | ? | ? | . | -
CC(=O)Nc1ccc(S(=O)(=O)NCCC(=O)NCCc2ccc(F)cc2)cc1 | - | - | - | - | . | -
CN(c1ccc2c(-c3ccccn3)noc2n1)c1ccc(F)cc1F | . | . | - | . | . | .
Cn1c(N2CCN(c3ccccn3)CC2)nc2c1c(=O)n(Cc1ccc(Cl)cc1)c(=O)n2C | - | - | -84 | 20µM | . | -
CC(=O)OC[C@]12C[C@H](OC(=O)CC(C)C)C(C)=C[C@H]1O[C@H]1[C@H](O)[C@@H](OC(C)=O)[C@@]2(C)[C@]12CO2 | . | . | . | . | . | -
COC(=O)c1ccccc1C(=O)N1CCCC(CCC(=O)NCc2ccc(F)c(F)c2)C1 (stereo not given) | - | - | - | - | - | -
O=C1NC(=S)N(c2ccccc2)C(=O)/C1=C/c1ccco1 | - | - | - | 35µM | - | -
O=C1CCC/C=C\C[C@@H](CC(=O)N(CCO)Cc2ccccc2)C(=O)N[C@H](c2ccccc2)CO1 | - | - | - | - | - | .
O=S(=O)(c1cc(C(F)(F)F)ccc1Cl)N1CCN(c2ncnc3ccccc23)CC1 | 14µM | ? | -82 | ? | - | .
c1ccc2c[n+](CCCCCCCCCC[n+]3ccc4ccccc4c3)ccc2c1 | . | . | -81 | . | . | .
Cc1ccccc1NC(=O)CCCCC(=O)Nc1ccccc1C | - | - | - | - | - | -
COC(=O)CC1C(=O)NCCN1C(=O)c1sc2ccccc2c1Cl (stereo not given) | - | . | - | - | . | -
O=c1c(O)c(-c2ccc(O)c(O)c2)oc2ccccc12 | . | . | . | . | . | -
COc1ccc(-n2c(-c3ccc(Br)cc3)c[n+]3c2CCc2ccccc2-3)cc1 | ? | . | -100 | ? | . | -
Cc1cc(-c2ccccc2)nc(SCC(=O)c2cccc([N+](=O)[O-])c2)n1 | 13µM | ? | - | ? | - | -
SMILES | HCV inh | Vaccinia Venus | HCMV antiviral | FMDV antiviral | Vaccinia mCherry | FBPA Giardia inh
CCCCNS(=O)(=O)c1ccc(S(=O)(=O)NCc2ccncc2)cc1 | 10µM | - | -72 | . | ? | -
COc1ccc(C(CC(=O)N2CCCC(C)C2)c2c(OC)cc(OC)c3ccc(=O)oc23)cc1 (stereo not given) | 11µM | - | - | - | - | -
NNC(=O)c1ccc(C(=O)N(c2ccccc2)c2ccccc2)cc1 | . | - | . | . | - | .
Cc1ccc(/C=C2/NC(=O)N(Cc3ccccc3F)C2=O)o1 | - | - | -72 | - | - | ?
CC[n+]1c(-c2ccccc2)c2cc(N)ccc2c2ccc(N)cc21 | ? | - | -100 | 40µM | - | ?
Cc1ccc(NC(=O)c2oc3ccc(S(=O)(=O)N4CCCCCC4)cc3c2C)cc1Cl | . | - | - | ? | - | .
COc1ccc(-c2cc3nc(-c4ccccc4)cc(N4CCCC(O)C4)n3n2)cc1 (stereo not given) | 6.3µM | ? | - | - | 13µM | -
CC/C(=C\c1ccc(C(=O)OC)cc1)c1cc(OC)cc2oc3ccccc3c12 | . | - | . | . | - | .
Cc1cc(N2CCN(C(=O)c3ccco3)CC2)n2nc(-c3cccc(Cl)c3)cc2n1 | 10µM | . | -101 | ? | . | -
COc1ccc(NC(=S)NCc2cccnc2)cc1 | - | - | - | - | - | -
COc1ccc(-c2ccc(=O)n(Cc3c(F)cccc3Cl)n2)cc1 | ? | . | - | - | . | -
COc1ccc(N2C(=O)/C(=C/C=C/c3ccccc3[N+](=O)[O-])C(=O)NC2=S)cc1 | - | - | - | 22µM | - | ?
Cc1ccc(S(=O)(=O)NCCc2ccncc2)cc1 | - | . | - | - | . | -
CN(Cc1ccc(Cl)c(Cl)c1)C(c1cc2ccccc2o1)c1nnnn1C(C)(C)C (stereo not given) | . | - | -77.5 | 22.4µM | - | .
O=C(NC1CCCCCCC1)c1ccc2c(c1)OCO2 | - | . | - | - | . | -
CC(C)CCNC(=O)CCn1c(=O)c2cccn2c2cccnc21 | . | - | -60.2 | - | - | .
O=C(CSc1nnc(-c2cccnc2)o1)Nc1cccc(F)c1 | - | - | - | - | - | .
O=C(/C=C1\C(=O)Nc2ccccc21)/C=C1\C(=O)Nc2ccccc21 | ? | . | - | ? | . | -
O=[N+]([O-])c1ccc(O)c2cccnc12 | ? | - | - | - | - | ?
O=C(CC1(O)C(=O)N(C/C=C/c2ccccc2)c2ccccc21)c1ccccn1 (stereo not given) | - | . | -71 | - | . | -
Cc1ccc(C)n1C1C(=O)N(C)c2ccc(Cl)cc21 (stereo not given) | . | . | - | . | . | .
CCNC(=O)c1ccc(C23CC4CC(CC(C4)C2)C3)o1 | - | - | - | - | - | -
Cn1c(N)nc(N)c(NC=O)c1=O | . | - | - | - | - | .
CN1CCc2nc(SCc3ccccc3Br)c(C#N)cc2C1 | 7.9µM | . | - | - | . | -
CCCCN(CCCC)CP(=O)(c1ccccc1)c1ccccc1 | - | - | - | - | - | -
SMILES | HCV inh | Vaccinia Venus | HCMV antiviral | FMDV antiviral | Vaccinia mCherry | FBPA Giardia inh
CC(=O)NCCc1ccc(S(=O)(=O)Nc2ccc(NC(=O)c3ccc(F)cc3)cc2)cc1 | 10µM | - | - | - | - | -
Cc1c(C(=O)Nc2ccc(F)c(F)c2)oc2ccc(S(=O)(=O)N3CCCCC3)cc12 | 6.3µM | ? | - | 14µM | ? | -
O=C(CCn1c(=O)c2cccn2c2cccnc21)N1CCN(c2cccc(Cl)c2)CC1 | 11.2µM | - | - | ? | - | .
Cc1ccc(CNC(=O)CCSCc2cccc(F)c2)cc1 | - | . | -62 | - | . | -
Cc1c(C(=O)NCCC2=CCCCC2)oc2ccc(S(=O)(=O)N3CCC4(CC3)OCCO4)cc12 | 13µM | ? | - | 18µM | ? | -
COc1cccc(OCc2nnc(-c3cccs3)o2)c1 | . | . | -77.3 | . | . | -
